ELG1 genotoxic: genotoxicity induction in ELG1-luciferase HEK293T cells; hit rate 1.3% among 330,000; Potency, µM (highest dose often 46 µM), inactives show at the top dose activity change, positive = activation, most hits filed as activators; AID 504466; HEK293T ELG1-luciferase reporter, luminescence, 16 h; further: % of control where 0% means no effect; nearly all actives have a fitted effect of over 60% in size
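Cells (2,000/well) expressing the ELG1-luciferase fusion are dosed by pin tool and kept 16 hr at 37 °C, 5% CO2. Signal comes from ONE-Glo luciferase reagent after 30 min at room temperature.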
FLuc modulator: inhibits or activates purified firefly luciferase, miR-21 counter-screen; P08659; purified FLuc, Km substrates, luminescence inhibition; Potency, µM (top dose mostly 57.5 µM), for inactives: top-dose activity change, negative = inhibition, hits mostly inhibitors; hit rate 6.9% among 360,000;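 further: plate controls were vehicle for no effect and reference inhibitor for full effect; nearly all actives have a fitted effect of over 55% in size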
Target sequence (P08659 whole entry, looked up): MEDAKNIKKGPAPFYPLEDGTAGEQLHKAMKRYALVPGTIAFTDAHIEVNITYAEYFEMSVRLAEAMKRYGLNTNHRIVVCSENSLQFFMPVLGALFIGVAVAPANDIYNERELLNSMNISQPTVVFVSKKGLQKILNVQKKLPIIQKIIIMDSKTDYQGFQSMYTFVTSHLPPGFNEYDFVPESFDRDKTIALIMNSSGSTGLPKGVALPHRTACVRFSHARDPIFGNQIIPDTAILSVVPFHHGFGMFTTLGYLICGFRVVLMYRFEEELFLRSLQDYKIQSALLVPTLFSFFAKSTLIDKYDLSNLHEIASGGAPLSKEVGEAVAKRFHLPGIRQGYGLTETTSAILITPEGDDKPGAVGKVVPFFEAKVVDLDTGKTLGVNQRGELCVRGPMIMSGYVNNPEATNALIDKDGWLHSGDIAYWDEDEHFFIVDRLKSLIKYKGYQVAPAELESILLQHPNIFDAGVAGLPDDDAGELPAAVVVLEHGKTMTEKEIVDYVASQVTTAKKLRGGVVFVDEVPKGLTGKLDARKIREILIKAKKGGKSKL
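Purified P. pyralis luciferase (10nM final) with 10uM D-luciferin and 10uM ATP (Km levels) in 50mM Tris acetate pH 7.5, 10mM Mg acetate, 0.01% Tween-20, 0.05% BSA; qHTS 6-point titration, ~60 µM downward; luminescence read.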
NPC1 prom act: activators of NPC1 promoter; Huh7 NPC1 promoter luciferase reporter, 24 h; Potency, µM (titrated, usually from 9.22 µM), for the others: at the top dose activation, usual class: activators; AID 485313; hit rate 2.4% among 320,000; further: % of control where 0% means no effect; nearly all actives have a fitted effect of over 60% in size
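Luminescence read-out of NPC1 promoter-driven luciferase in stably transfected Huh7 cells; compounds delivered in DMSO and left 24 h at 37C, 5% CO2, qHTS titration format.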
ELG1 repair inh: blocks ELG1-dependent DNA repair in HEK293T cells. HEK293T ELG1-luciferase reporter, luminescence, 16 h; DNA damage induced by 5-fluorouridine. Potency, µM (titrated, usually from 46.1 µM), inactives show at the top dose activity change, negative = inhibition, usual class: inhibitors. hit rate 2.3% among 330,000. AID 504467; further: on the % scale 0 is the no-effect control and ±100 the full control effect; nearly all actives have a fitted effect of over 55% in size
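In this reporter screen, reduction of luminescence relative to DMSO vehicle indicated activity. Compounds and 5-fluorouridine were added together to 2,000 cells per well, incubated for 16 hr at 37 °C, then developed with ONE-Glo.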
Rab9 promoter act: activates the Rab9 promoter; Huh7 Rab9 promoter-luciferase reporter, luminescence, 24 h; Potency, µM (series often up to 9.22 µM), for the others: top-dose activation, negative = inhibition, most hits filed as activators; hit rate 2.8% among 320,000; AID 485297; further: % of control where 0% means no effect; nearly all actives have a fitted effect of over 60% in size
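Cell-based reporter: Huh7 stable for Rab9 promoter-driven luciferase, plated in reduced-serum medium with 10% FBS at 1500 cells/well, compound-treated 24 h at 37 °C, luminescence read after 10 min reagent.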
SMN2 splice up: SMN2 splice variant enhancement | HEK293 SMN2-luciferase splicing reporter, luminescence, 30-36 h | Potency, µM (series often up to 46.1 µM), for the others: at the highest dose activity change, positive = activation, most hits filed as activators | hit rate 2.8% among 210,000; further: % of control where 0% means no effect; nearly all actives have a fitted effect of over 55% in size
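HEK293 cells carry an SMN2 minigene-luciferase reporter in which exon 7 inclusion puts luciferase in frame. Cells were seeded at 2000 cells/well, attached for 10-12 hours, then exposed to compounds for 30-36 hours at 37C before ONE-Glo luminescence.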
* hit, by the source's call; [ ] = another dose, or the depositor's remark. Only some compounds are listed: those with a hit (about 9.2% of all), similar ones and a draw of the others. The call rests on the fitted dose curve; in most records, active means well fitted curve in the direction sought with a large enough effect; inconclusive means small, poorly fitted or top-dose-only effect, or another doubt; inactive means no such curve, though single readings can be large; an effect the other way counts as inactive or inconclusive. Potency means the concentration at half of the fitted maximal effect.

Screening COc1cccc(C(=O)NNC(=O)c2ccccc2)c1 returned ELG1 genotoxic 12µM*, FLuc modulator inconclusive, NPC1 prom act 2.5µM*, ELG1 repair inh inconclusive and Rab9 promoter act 3.5µM*.
`CCCCn1c(N)c(N(CCOC)C(=O)c2cc(Cl)nc3ccccc23)c(=O)[nH]c1=O` gave ELG1 genotoxic 0%, FLuc modulator -1%, NPC1 prom act -2%, ELG1 repair inh 2% and Rab9 promoter act 2%.
Screening CC(C)(C)OC(=O)N/N=C\c1ccc([N+](=O)[O-])s1 returned ELG1 genotoxic 5%, FLuc modulator 27µM*, NPC1 prom act 23%, ELG1 repair inh inconclusive, Rab9 promoter act 17% and SMN2 splice up -55%.
For CC1SC(c2ccc(F)cc2)NC1=O (centres undefined) the results were ELG1 genotoxic -4%, FLuc modulator 3%, NPC1 prom act -8%, ELG1 repair inh -2%, Rab9 promoter act -2% and SMN2 splice up -11%.
For O=c1c2ccccc2nc2c3ccccc3cnn12 the results were ELG1 genotoxic inconclusive, FLuc modulator inconclusive, NPC1 prom act inconclusive, ELG1 repair inh inconclusive, Rab9 promoter act 2.2µM* and SMN2 splice up inconclusive.
Fc1ccc(Nc2nc(N3CCOCC3)c3ccccc3n2)cc1 was read as ELG1 genotoxic -8%, FLuc modulator -6%, NPC1 prom act 0%, ELG1 repair inh inconclusive, Rab9 promoter act -4% and SMN2 splice up -26%.
For CCc1ccc(NC2=NCC(c3ccccc3)S2)cc1 (centres undefined) the results were ELG1 genotoxic inconclusive, FLuc modulator 7.6µM*, NPC1 prom act inconclusive, ELG1 repair inh inconclusive, Rab9 promoter act inconclusive and SMN2 splice up 14µM*.
Screening COC(=O)[C@H](Cc1ccccc1)NC(=O)O[C@@H]1C(=O)c2ccc(OC)cc2O[C@H]1c1cccc(C(F)(F)F)c1 returned SMN2 splice up -3%.
`CC(Oc1ccccc1)C(=O)N1CCN(C(=O)C(C)Oc2ccccc2)CC1` (centres undefined) gave ELG1 genotoxic -12%, FLuc modulator -2%, NPC1 prom act -3%, ELG1 repair inh 6.5µM* and Rab9 promoter act 4%.
For c1ccc2cc(NCNc3ccc4ccccc4c3)ccc2c1 the results were SMN2 splice up 8%[9.22 µM].
Cc1ccc(/C=N/NC(=O)c2ccc3c(c2)OCCO3)s1 was read as ELG1 genotoxic inconclusive, FLuc modulator 3.4µM*, NPC1 prom act inconclusive, ELG1 repair inh inconclusive and Rab9 promoter act inconclusive.
Screening Cc1ccc(NC(=O)COC(=O)C2=NN(c3ccccc3)C(=O)CC2)c(Br)c1 returned ELG1 genotoxic 4%, FLuc modulator -2%, NPC1 prom act -1%, ELG1 repair inh 25% and Rab9 promoter act 1%.
For Oc1cccc(C(O)CNCc2ccc(OCc3ccc(Cl)cc3Cl)cc2)c1 (centres undefined) the results were ELG1 genotoxic -6%, FLuc modulator 0%, NPC1 prom act -6%, ELG1 repair inh 11%, Rab9 promoter act -4% and SMN2 splice up 17%.
For Cc1ccc(S(=O)(=O)N2CCCCC2)cc1C(=O)OC(C)C(=O)NC1CCCCC1C (centres undefined) the results were ELG1 genotoxic -9%, FLuc modulator -2%, NPC1 prom act -3%, ELG1 repair inh -8% and Rab9 promoter act -2%.
For CCCc1ccc(-c2ccc(/C=C/C(=O)O)cc2)nc1 the results were ELG1 genotoxic 8%, FLuc modulator 0.54µM*, NPC1 prom act -25%, ELG1 repair inh inconclusive, Rab9 promoter act -28% and SMN2 splice up -70%.
`COc1ccc(NC(=O)c2ccc(-c3ccccc3C(F)(F)F)o2)cc1` gave ELG1 genotoxic 9%, FLuc modulator 19µM*, NPC1 prom act 8%, ELG1 repair inh inconclusive, Rab9 promoter act 4% and SMN2 splice up -1%.
For COCCNC(=O)CCCn1c(SCc2ccccc2Cl)nc2c(sc3ccccc32)c1=O the results were FLuc modulator 2%.
For COc1ccc2c(c1)OC/C(=C/c1cccs1)C2=O the results were ELG1 genotoxic 12µM*, FLuc modulator 0.43µM*, NPC1 prom act inconclusive, ELG1 repair inh inconclusive and Rab9 promoter act inconclusive.
For CCC(=O)Nc1cccc(-c2nc3ncccc3o2)c1C the results were ELG1 genotoxic 4%, FLuc modulator 2%, NPC1 prom act -1%, ELG1 repair inh 3% and Rab9 promoter act -2%.
Screening Cc1cc(C(=O)COC(=O)c2ccncc2)c(C)n1Cc1ccco1 returned ELG1 genotoxic 3%, FLuc modulator 0.85µM*, NPC1 prom act -12%, ELG1 repair inh 17%, Rab9 promoter act inconclusive and SMN2 splice up 6%.
Screening Cc1nc2ccc(S(=O)(=O)Nc3cc(-c4nc5cccnc5s4)ccc3C)cc2s1 returned ELG1 genotoxic inconclusive, FLuc modulator 19µM*, NPC1 prom act -5%, ELG1 repair inh inconclusive, Rab9 promoter act 2% and SMN2 splice up 16µM*.
Cc1cc(Br)ccc1NC(=O)CN(C)C(=O)Cn1c(=O)cnc2ccccc21 was read as ELG1 genotoxic -3%, FLuc modulator 1%, NPC1 prom act 2%, ELG1 repair inh -2% and Rab9 promoter act 0%.
Screening Cc1ccccc1C(=O)NCC(=O)OCCCOC(=O)CNC(=O)c1ccccc1C returned ELG1 genotoxic -8%, FLuc modulator 5%, NPC1 prom act -1%, ELG1 repair inh 8% and Rab9 promoter act -3%.
`Cc1cc(C)c(C(=O)COC(=O)c2nn(C)c(=O)c3ccccc23)cc1C` gave ELG1 genotoxic 1%, FLuc modulator 11µM*, NPC1 prom act -3%, ELG1 repair inh inconclusive and Rab9 promoter act -5%.
For C/C(=N\NC(=O)c1cccc(O)c1)c1ccc(NC(=O)Cc2ccccc2)cc1 the results were ELG1 genotoxic inconclusive, FLuc modulator -15%, NPC1 prom act inconclusive, ELG1 repair inh inconclusive and Rab9 promoter act inconclusive.
For Cc1cnc(C(=O)Nc2nnc(C)s2)cn1 the results were ELG1 genotoxic 13%, FLuc modulator -14%, NPC1 prom act 23%, ELG1 repair inh inconclusive, Rab9 promoter act 12% and SMN2 splice up 1%.

Source: PubChem (National Center for Advancing Translational Sciences (NCATS))
